Results: PubChem BioAssay (Tox21)
Results filed as inconclusive are left out. Activity calls are given as the source filed them. Unless noted, the call rests on the fitted dose curve; in most records, active means well fitted curve in the direction sought with a large enough effect in the repeat runs; inconclusive means weak or mixed curves; inactive means no such curve, though single readings can be large; an effect the other way counts as inactive or inconclusive.

Assays:
[1] = target: Aryl hydrocarbon receptor (Homo sapiens) (UniProt P35869); test: qHTS assay to identify small molecule that activate the aryl hydrocarbon receptor (AhR) signaling pathway (AID 743085); further: nearly all actives have a fitted effect of over 15% in size; further: potency means the concentration at half of the fitted maximal effect;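 on activation: HG2L7.5c1 human HepG2 liver cells with stably integrated DRE-driven firefly reporter; series mostly up to about 70 µM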
Sequence of Aryl hydrocarbon receptor (Homo sapiens) (P35869 whole entry, looked up): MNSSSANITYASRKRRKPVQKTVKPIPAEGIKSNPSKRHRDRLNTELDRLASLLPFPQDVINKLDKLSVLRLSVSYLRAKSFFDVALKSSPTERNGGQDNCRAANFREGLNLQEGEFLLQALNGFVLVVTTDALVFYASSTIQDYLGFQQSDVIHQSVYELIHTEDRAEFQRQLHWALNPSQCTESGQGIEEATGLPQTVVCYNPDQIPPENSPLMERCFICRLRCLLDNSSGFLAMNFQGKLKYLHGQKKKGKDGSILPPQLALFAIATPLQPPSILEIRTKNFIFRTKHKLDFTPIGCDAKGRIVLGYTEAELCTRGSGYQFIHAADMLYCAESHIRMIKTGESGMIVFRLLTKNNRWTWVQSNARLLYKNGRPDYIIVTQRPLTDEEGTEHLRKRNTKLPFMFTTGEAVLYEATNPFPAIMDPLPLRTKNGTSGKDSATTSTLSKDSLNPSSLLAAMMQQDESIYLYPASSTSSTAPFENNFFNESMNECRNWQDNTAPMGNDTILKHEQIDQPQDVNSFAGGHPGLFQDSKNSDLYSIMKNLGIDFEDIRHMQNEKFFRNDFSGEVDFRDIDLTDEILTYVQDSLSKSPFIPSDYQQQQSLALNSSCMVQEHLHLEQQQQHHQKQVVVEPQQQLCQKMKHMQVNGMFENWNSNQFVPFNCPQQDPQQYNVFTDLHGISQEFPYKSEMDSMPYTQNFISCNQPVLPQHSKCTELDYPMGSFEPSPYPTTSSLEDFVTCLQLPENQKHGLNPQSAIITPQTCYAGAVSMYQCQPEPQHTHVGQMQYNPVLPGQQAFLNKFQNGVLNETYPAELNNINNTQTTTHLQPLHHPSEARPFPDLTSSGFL
Summary of the method: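 HepG2 cells (HG2L7.5c1) stably carrying a firefly luciferase reporter driven by 20 dioxin responsive elements were exposed to compound for 24 h at 37C after a 5 h settling period; luminescence rise (ONE-Glo) indicated activation.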

[2] = target: Peroxisome proliferator-activated receptor gamma (Homo sapiens) (UniProt P37231); test: qHTS assay to identify small molecule agonists of the peroxisome proliferator-activated receptor gamma (PPARg) signaling pathway (AID 743094; active means well fitted activation curve with a large enough effect in the signal ratio in the repeat runs, not every such curve was filed as active; the % refers to the signal ratio)
Sequence of Peroxisome proliferator-activated receptor gamma (Homo sapiens) (P37231 whole entry, looked up): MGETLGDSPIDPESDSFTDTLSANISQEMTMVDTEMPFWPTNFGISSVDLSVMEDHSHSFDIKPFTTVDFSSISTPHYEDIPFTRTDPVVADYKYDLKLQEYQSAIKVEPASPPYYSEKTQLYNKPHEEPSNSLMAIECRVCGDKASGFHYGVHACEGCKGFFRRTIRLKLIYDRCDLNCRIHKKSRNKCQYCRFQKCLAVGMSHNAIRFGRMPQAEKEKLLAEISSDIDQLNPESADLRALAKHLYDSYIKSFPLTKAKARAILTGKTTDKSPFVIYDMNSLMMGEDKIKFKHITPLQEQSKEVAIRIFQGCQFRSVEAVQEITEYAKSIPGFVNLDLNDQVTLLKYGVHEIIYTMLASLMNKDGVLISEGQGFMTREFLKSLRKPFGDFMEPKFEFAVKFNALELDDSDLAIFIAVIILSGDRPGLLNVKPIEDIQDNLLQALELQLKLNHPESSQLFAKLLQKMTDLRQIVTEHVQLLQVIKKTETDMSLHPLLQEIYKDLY
Summary of the method: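 HEK293H PPARg-bla cells, 5 h settle at 37C/5% CO2; compound (DMSO) 17 h, 37C; B/G FRET substrate 1 h RT; fluorescence intensity read-out. qHTS format.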

[3] = qHTS assay to identify small molecule antagonists of the peroxisome proliferator-activated receptor gamma (PPARg) signaling pathway - cell viability counter screen (AID 743194); further: nearly all actives have a fitted effect of over 55% in size; further: potency means the concentration at half of the fitted maximal effect
Summary of the method: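 Cytotoxicity counter screen in PPARg-bla HEK293H cells, same wells as reporter assay. Compounds plus 50 nM rosiglitazone (final) for 17 h at 37 C, then viability read by CellTiter-Glo luminescence.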

[4] = qHTS assay for small molecule activators of the heat shock response signaling pathway - cell viability counter screen (AID 743209); further: nearly all actives have a fitted effect of over 50% in size; further: potency means the concentration at half of the fitted maximal effect
Summary of the method: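 HSE-bla HeLa; 1500 cells/well; overnight 37 C, 5% CO2; compound 5 h 37 C; LiveBLAzer B/G substrate 2.5 h RT; CellTiter-Glo 30 min RT; luminescence.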

[5] = qHTS assay for small molecule activators of the heat shock response signaling pathway (AID 743210; active means well fitted activation curve with a large enough effect in the signal ratio in the repeat runs, with a control signal flat, not every such curve was filed as active; the % refers to the signal ratio;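 further: HeLa cells with beta-lactamase reporter driven by heat shock elements; series mostly up to about 63 µM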)
Summary of the method: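 Beta-lactamase reporter read-out: FRET substrate fluorescence after 2.5 h at RT, following 5 h compound treatment at 37 C of HeLa cells carrying HSE-driven bla reporter; quantitative HTS format.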

[6] = qHTS assay to identify small molecule agonists of the peroxisome proliferator-activated receptor delta (PPARd) signaling pathway - cell viability counter screen (AID 743211); further: nearly all actives have a fitted effect of over 55% in size; further: potency means the concentration at half of the fitted maximal effect
Summary of the method: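 PPARd-bla HEK293H cells (UAS-beta-lactamase reporter) were treated with compounds for 17 h at 37 C. Viability was then read in the same wells by CellTiter-Glo luminescence after 30 min at room temperature.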

[7] = qHTS assay to identify small molecule antagonists of the peroxisome proliferator-activated receptor delta (PPARd) signaling pathway - cell viability counter screen (AID 743213); further: nearly all actives have a fitted effect of over 50% in size; further: potency means the concentration at half of the fitted maximal effect
Summary of the method: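 PPARd-bla HEK293H cells were treated with compounds plus agonist L165041 (300 nM final) for 17 h at 37 C. Viability was then read in the same wells by CellTiter-Glo luminescence after 30 min at room temperature.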

[8] = qHTS assay to identify small molecule agonists of the farnesoid-X-receptor (FXR) signaling pathway - cell viability counter screen (AID 743218); further: nearly all actives have a fitted effect of over 45% in size; further: potency means the concentration at half of the fitted maximal effect
Summary of the method: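 Luminescence from CellTiter-Glo, read after 30 min at RT, reports viability of GeneBLAzer FXR-UAS-bla HEK 293T cells treated 16 h with compounds in the wells used for the beta-lactamase reporter.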

[9] = qHTS assay to identify small molecule antagonists of the farnesoid-X-receptor (FXR) signaling pathway - cell viability counter screen (AID 743221; active means well fitted cell-killing curve with a large enough effect in the repeat runs, not every such curve was filed as active; further: nearly all actives have a fitted effect of over 50% in size; further: potency means the concentration at half of the fitted maximal effect)
Summary of the method: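 FXR-UAS-bla HEK 293T cells were treated with test compounds plus chenodeoxycholic acid (50 uM final) for 16 h at 37 C. Cell viability in the same wells was then read as CellTiter-Glo luminescence after 30 min at room temperature.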

[10] = qHTS assay to identify small molecule agonists of the vitamin D receptor (VDR) signaling pathway - cell viability counter screen (AID 743224); further: nearly all actives have a fitted effect of over 50% in size; further: potency means the concentration at half of the fitted maximal effect
Summary of the method: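 Cytotoxicity counter screen: VDR-bla cells, 16 h compound exposure at 37C, 5% CO2; CellTiter-Glo luminescence, 30 min RT, same wells as bla read.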

[11] = qHTS assay for small molecule agonists of the antioxidant response element (ARE) signaling pathway - cell viability counter screen (AID 743203; calls by dose curve; further: nearly all actives have a fitted effect of over 55% in size)
Summary of the method: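 Luminescence read-out (CellTiter-Glo, 30 min at room temperature) measured cell viability in the same wells as the ARE beta-lactamase reporter. HepG2 ARE-bla cells were treated with compounds for 16 hrs at 37C/5% CO2.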

[12] = target: Peroxisome proliferator-activated receptor delta (Homo sapiens) (UniProt Q03181); test: qHTS assay to identify small molecule agonists of the peroxisome proliferator-activated receptor delta (PPARd) signaling pathway (AID 743212; calls by dose curve)
Sequence of Peroxisome proliferator-activated receptor delta (Homo sapiens) (Q03181 whole entry, looked up): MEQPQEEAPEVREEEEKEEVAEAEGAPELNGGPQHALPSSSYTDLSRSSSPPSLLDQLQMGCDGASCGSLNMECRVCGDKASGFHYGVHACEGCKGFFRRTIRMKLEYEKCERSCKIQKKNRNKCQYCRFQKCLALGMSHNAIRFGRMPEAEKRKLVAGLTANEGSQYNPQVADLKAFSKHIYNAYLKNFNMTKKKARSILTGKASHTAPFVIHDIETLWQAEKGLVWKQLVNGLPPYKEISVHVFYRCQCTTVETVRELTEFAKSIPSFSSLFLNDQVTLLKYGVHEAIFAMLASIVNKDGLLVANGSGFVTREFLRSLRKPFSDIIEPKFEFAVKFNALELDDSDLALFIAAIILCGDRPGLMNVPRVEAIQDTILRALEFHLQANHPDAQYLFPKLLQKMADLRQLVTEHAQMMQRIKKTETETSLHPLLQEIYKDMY
Summary of the method: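 Read-out: beta-lactamase FRET fluorescence after 2 h room-temperature incubation with LiveBLAzer B/G substrate. Cells were HEK293H carrying a UAS-bla reporter for PPARd, treated at 37 C with DMSO-dissolved compounds.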

[13] = target: Peroxisome proliferator-activated receptor delta (Homo sapiens) (UniProt Q03181); test: qHTS assay to identify small molecule antagonists of the peroxisome proliferator-activated receptor delta (PPARd) signaling pathway (AID 743215; active means well fitted inhibition curve with a large enough effect in the signal ratio in the repeat runs, not every such curve was filed as active; the % refers to the signal ratio;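 further: cells stimulated with agonist L165041 at 300 nM final during compound exposure; series mostly up to about 62 µM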)
Summary of the method: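 HEK293H GeneBLAzer PPARd UAS-bla reporter cells; cpd + L165041 300 nM final, 17 h 37 C; LiveBLAzer B/G FRET substrate 2 h RT; fluorescence intensity read-out. Antagonist mode.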

[14] = target: Bile acid receptor (Homo sapiens) (UniProt Q96RI1); test: qHTS assay to identify small molecule antagonists of the farnesoid-X-receptor (FXR) signaling pathway (AID 743217; active means well fitted inhibition curve with a large enough effect in the signal ratio in the repeat runs, not every such curve was filed as active; the % refers to the signal ratio)
Sequence of Bile acid receptor (Homo sapiens) (Q96RI1 whole entry, looked up): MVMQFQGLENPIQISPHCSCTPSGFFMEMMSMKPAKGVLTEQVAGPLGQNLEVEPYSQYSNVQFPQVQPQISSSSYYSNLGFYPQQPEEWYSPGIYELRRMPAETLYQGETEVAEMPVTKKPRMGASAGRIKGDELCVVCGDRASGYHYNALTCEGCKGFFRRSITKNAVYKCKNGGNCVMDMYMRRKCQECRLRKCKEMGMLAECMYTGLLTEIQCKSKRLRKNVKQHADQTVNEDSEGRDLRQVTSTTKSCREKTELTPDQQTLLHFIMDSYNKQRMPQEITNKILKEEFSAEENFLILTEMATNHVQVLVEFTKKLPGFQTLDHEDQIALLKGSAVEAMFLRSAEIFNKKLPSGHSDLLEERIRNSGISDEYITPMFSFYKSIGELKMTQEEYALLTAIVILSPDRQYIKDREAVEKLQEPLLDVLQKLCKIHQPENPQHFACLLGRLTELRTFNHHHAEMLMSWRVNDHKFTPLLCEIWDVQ
Summary of the method: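 Read-out: beta-lactamase FRET fluorescence (LiveBLAzer B/G substrate, 2 h, room temperature) in GeneBLAzer FXR-UAS-bla HEK 293T cells. Compounds were co-dosed with 50 uM chenodeoxycholic acid (final) and incubated 16 h at 37 °C.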

[15] = target: Bile acid receptor (Homo sapiens) (UniProt Q96RI1); test: qHTS assay to identify small molecule agonists of the farnesoid-X-receptor (FXR) signaling pathway (AID 743220; active means well fitted activation curve with a large enough effect in the signal ratio in the repeat runs, not every such curve was filed as active; the % refers to the signal ratio)
Summary of the method: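 FXR-UAS-bla HEK 293T cells carrying a UAS-driven beta-lactamase reporter were plated for 5 h at 37C/5% CO2, then exposed to DMSO-dissolved Tox21 10K compounds for 16 h at 37C. A LiveBLAzer B/G FRET substrate was loaded for 2 h at room temperature before fluorescence reading.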

[16] = target: Vitamin D3 receptor (Homo sapiens) (UniProt P11473); test: qHTS assay to identify small molecule agonists of the vitamin D receptor (VDR) signaling pathway (AID 743222; calls by dose curve)
Sequence of Vitamin D3 receptor (Homo sapiens) (P11473 whole entry, looked up): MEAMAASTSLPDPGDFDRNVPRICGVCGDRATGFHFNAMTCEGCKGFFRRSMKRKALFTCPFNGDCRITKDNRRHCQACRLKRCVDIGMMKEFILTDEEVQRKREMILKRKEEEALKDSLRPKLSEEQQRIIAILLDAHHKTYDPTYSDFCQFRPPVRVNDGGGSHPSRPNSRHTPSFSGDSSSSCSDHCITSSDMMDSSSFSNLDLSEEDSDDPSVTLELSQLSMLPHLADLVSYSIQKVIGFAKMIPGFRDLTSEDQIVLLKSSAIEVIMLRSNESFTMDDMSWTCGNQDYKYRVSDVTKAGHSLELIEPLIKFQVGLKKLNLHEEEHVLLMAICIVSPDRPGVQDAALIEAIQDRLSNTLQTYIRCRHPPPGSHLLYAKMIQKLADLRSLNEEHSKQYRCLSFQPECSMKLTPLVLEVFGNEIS
Summary of the method: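 Beta-lactamase reporter readout (LiveBLAzer B/G FRET, 2 h RT) in VDR-bla cells after 16 h compound treatment at 37C, 5% CO2; cells pre-incubated 4 h before pin transfer of DMSO solutions.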

[17] = target: Vitamin D3 receptor (Homo sapiens) (UniProt P11473); test: qHTS assay to identify small molecule antagonists of the vitamin D receptor (VDR) signaling pathway (AID 743223; active means well fitted inhibition curve with a large enough effect in the signal ratio in the repeat runs, not every such curve was filed as active; the % refers to the signal ratio)
Summary of the method: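 VDR-bla cells were plated, incubated 4 h at 37C, then given compound and 1alpha,25-dihydroxyvitamin D3 (3 nM final). After 16 h at 37C, LiveBLAzer B/G FRET substrate was added for 2 h at room temperature and fluorescence read.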

[18] = qHTS assay to identify small molecule that activate the aryl hydrocarbon receptor (AhR) signaling pathway - cell viability counter screen (AID 743086);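 further: HepG2 liver cells carrying the AhR DRE luciferase reporter; series mostly up to about 70 µM; nearly all actives have a fitted effect of over 45% in size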
Summary of the method: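 HepG2-AhR-luc (HG2L7.5c1) cells, 4000/well, treated 24 h at 37 C with compound; viability measured as CellTiter-Fluor fluorescence after 30 min in the same wells as the luciferase read.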

[19] = target: Peroxisome proliferator-activated receptor gamma (Homo sapiens) (UniProt P37231); test: qHTS assay to identify small molecule antagonists of the peroxisome proliferator-activated receptor gamma (PPARg) signaling pathway (AID 743191; calls by dose curve; further: series mostly up to about 63 µM; nearly all actives have a fitted effect of over 30% in size)
Summary of the method: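 GeneBLAzer PPARg UAS-bla HEK293H cells, 5 h post-plating, exposed to compounds 17 h at 37C. LiveBLAzer B/G FRET substrate added for 1 h at room temperature; beta-lactamase reporter read by fluorescence intensity.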

[20] = qHTS assay for small molecule agonists of the antioxidant response element (ARE) signaling pathway (AID 743202; active means well fitted activation curve with a large enough effect in the signal ratio in the repeat runs, not every such curve was filed as active; the % refers to the signal ratio)
Summary of the method: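 HepG2 ARE-bla reporter line, 2,000 cells/well; 5 h preincubation 37 C/5% CO2; compound (DMSO) 16 h 37 C; B/G FRET substrate 2 h RT; fluorescence intensity.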

Measured: Potency

CO[C@@H]1[C@@H](OC)[C@H](C)[C@@](O)(CC(=O)O)O[C@H]1[C@H](C)[C@H]1O[C@@]2(CC[C@@](C)([C@H]3CC[C@@](C)([C@@H]4O[C@@H]([C@H]5O[C@](C)(O)[C@H](C)C[C@@H]5C)C[C@@H]4OC4C[C@H](OC)[C@@H](OC)[C@H](C)O4)O3)O2)C[C@H](O)[C@H]1C (stereo partly specified)
active: [3] 8.41 µM | [4] 11.9 µM | [6] 2.98 µM | [7] 5.31 µM | [8] 9.44 µM | [9] 9.44 µM | [10] 5.96 µM
inactive: [1] | [2] | [5]

CC/C=C\C/C=C\C/C=C\CCCCCCCC(=O)OCC
inactive: [1] | [3] | [11] | [12] | [7] | [13] | [14] | [8] | [15] | [9] | [16]

CC1CCCO1 (stereo unspecified)
not listed: [7] | [10] | [14] | [15] | [18] | [19] | [20]
inactive: all other assays above

Nc1nc(-c2ccc([N+](=O)[O-])cc2)cs1
inactive: [18] | [2] | [19] | [3] | [11] | [4] | [5] | [6] | [8] | [15] | [9]

[Cl][Nd]([Cl])[Cl]
not listed: [7] | [13] | [14] | [15] | [17] | [18] | [19] | [20]
inactive: all other assays above

CC(C)(O)c1coc(S(=O)(=O)NC(=O)Nc2c3c(cc4c2CCC4)CCC3)c1
not listed: [1] | [12] | [13]
inactive: all other assays above

CN(C)CC/C=C1\c2ccccc2Sc2ccc(Cl)cc21
inactive: [1] | [2] | [4] | [5] | [13] | [16] | [17]
active: [6] 29.8 µM | [7] 13.3 µM | [8] 23.7 µM

O=S(=O)(O)CO
not listed: [1] | [4] | [12] | [13] | [14] | [15]
inactive: all other assays above

COc1cc(OC)c2ccc(=O)oc2c1
not listed: [13] | [14] | [15] | [16] | [17] | [18] | [19] | [20]
inactive: all other assays above

CC(C)(O)CCc1ccccc1
not listed: [1] | [6] | [15] | [17]
inactive: all other assays above

CC(C)(C)NCC(O)COc1cccc2c1C[C@H](O)[C@H](O)C2 (stereo partly specified)
inactive: [1] | [2] | [3] | [20] | [11] | [5] | [6] | [8] | [9] | [10]

Nc1cccc2c(N)cccc12
active: [1] 19.3 µM
inactive: [2] | [4] | [6] | [12] | [14] | [10]

COc1cc(C(C)=O)ccc1OCCCN1CCC(c2noc3cc(F)ccc23)CC1
inactive: [1] | [3] | [11] | [4] | [5] | [12] | [7] | [8] | [17] | [10]

Cc1ccc(NC(=O)N(C)C)cc1NC(=O)N(C)C
not listed: [1] | [7]
inactive: all other assays above

CC(O)Cn1cnc2c1c(=O)n(C)c(=O)n2C (stereo unspecified)
not listed: [9] | [18] | [19]
inactive: all other assays above

CNS(=O)(=O)c1cc(C(=O)N2CCC(CCN3C4CCC3CC(n3c(C)nc5ccccc53)C4)(c3cccc(F)c3)CC2)c(Cl)cc1F (stereo unspecified)
inactive: [1] | [4]
active: [7] 7.76 µM | [8] 7.76 µM | [9] 21.9 µM

CC(C(=O)O)c1ccc(C(=O)c2cccs2)cc1 (stereo unspecified)
inactive: [1] | [3] | [20] | [11] | [5] | [6] | [8] | [9] | [16] | [17] | [10]

CC(C)Cc1ccc(CC(=O)O)cc1
inactive: [1] | [3] | [20] | [11] | [6] | [12] | [14] | [8] | [9] | [16] | [17]

CSCC[C@H](NC(=O)[C@H](Cc1c[nH]c2ccccc12)NC(=O)CCNC(=O)OC(C)(C)C)C(=O)N[C@@H](CC(=O)O)C(=O)N[C@@H](Cc1ccccc1)C(N)=O
not listed: [1] | [11] | [15] | [16] | [17]
inactive: all other assays above

COc1cc(NS(=O)(=O)c2ccc(N)cc2)nc(C)n1
not listed: [4] | [6] | [18] | [19]
inactive: all other assays above
